A selection: hits, their analogues and other compounds. The true share with any hit is near 18%.
DT40 TDP1 CPT: qHTS for Inhibitors of human tyrosyl-DNA phosphodiesterase 1 (TDP1): qHTS in cells in presence of CPT; 12% of 420,000 active; chicken DT40 Tdp1-/-;hTDP1 cells + 20 nM CPT, ATP luminescence, 48 h; Potency, µM (series often up to 46.2 µM), inactives show at the top dose activity change, negative = growth inhibition, usual class: inhibitors; AID 686979, 2013; also: potency is read from the fitted curve at half-maximal effect; % is scaled to controls: 0 for no effect and ±100 for the full control effect; nearly all actives have a fitted effect of over 55% in size
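Cell growth measured by CellTiter-Glo luminescence after a minimum 48 h, 37 C compound exposure with 20 nM CPT in Tdp1-knockout DT40 cells stably expressing hTDP1, seeded 400/well; qHTS titration format.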
PLK1 PBD inh: qHTS for Inhibitors of PLK1-PDB (polo-like kinase 1 - polo-box domain): Primary Screen; 2.8% of 360,000 active; Potency, µM, inactives show max response, negative = inhibition, most hits filed as inhibitors; Plk1 PBD binding of FITC phosphopeptide, fluorescence polarization; Serine/threonine-protein kinase PLK1 (Homo sapiens), P53350; also: potency is read from the fitted curve at half-maximal effect; series mostly up to about 57 µM; % is scaled to controls: 0 for no effect and ±100 for the full control effect; nearly all actives have a fitted effect of over 65% in size
TDP1 inh: qHTS Assay for Inhibitors of Tyrosyl-DNA Phosphodiesterase (TDP1). Tyrosyl-DNA phosphodiesterase 1 (Homo sapiens), Q9NUW8. recombinant TDP1, AlphaScreen DNA substrate cleavage. Potency, µM (doses to about 130 µM), for inactives: at the top dose activity change, negative = inhibition, usual class: inhibitors. 0.28% of 350,000 active. AID 485290, 2010; also: potency is read from the fitted curve at half-maximal effect; % is scaled to controls: 0 for no effect and ±100 for the full control effect; nearly all actives have a fitted effect of over 40% in size
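Compounds were preincubated with Tdp1 (1 nM final) for 15 min at room temperature before substrate (15 nM final) started a 5 min reaction; beads (10 ug/ml final) were then added for 10 min before AlphaScreen detection.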
TDP1 cell noCPT: qHTS for Inhibitors of human tyrosyl-DNA phosphodiesterase 1 (TDP1): qHTS in cells in absence of CPT | DT40 Tdp1-/- hTDP1 cells, no CPT, ATP luminescence, 48 h | Potency, µM (titrated, usually from 46.2 µM), inactives show top-dose activity change, negative = growth inhibition, hits mostly inhibitors | 15% of 420,000 active | AID 686978, 2013; also: potency is read from the fitted curve at half-maximal effect; % is scaled to controls: 0 for no effect and ±100 for the full control effect; nearly all actives have a fitted effect of over 55% in size
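Growth of hTDP1-complemented DT40 Tdp1-knockout cells is measured by ATP luminescence after at least 48 hr compound exposure at 37 °C, with DMSO substituting for the 20 nM CPT used in the parallel screen.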
KAT2A inh: qHTS Assay for Inhibitors of GCN5L2; GCN5L2 HAT assay, ThioGlo1 CoA-SH fluorescence; Potency, µM (doses to about 58.9 µM), inactives show at the highest dose activity change, negative = inhibition, usual class: inhibitors; 0.21% of 390,000 active; AID 504327, 2011; also: potency is read from the fitted curve at half-maximal effect; % is scaled to controls: 0 for no effect and ±100 for the full control effect
Target sequence (Q92830 whole entry, looked up): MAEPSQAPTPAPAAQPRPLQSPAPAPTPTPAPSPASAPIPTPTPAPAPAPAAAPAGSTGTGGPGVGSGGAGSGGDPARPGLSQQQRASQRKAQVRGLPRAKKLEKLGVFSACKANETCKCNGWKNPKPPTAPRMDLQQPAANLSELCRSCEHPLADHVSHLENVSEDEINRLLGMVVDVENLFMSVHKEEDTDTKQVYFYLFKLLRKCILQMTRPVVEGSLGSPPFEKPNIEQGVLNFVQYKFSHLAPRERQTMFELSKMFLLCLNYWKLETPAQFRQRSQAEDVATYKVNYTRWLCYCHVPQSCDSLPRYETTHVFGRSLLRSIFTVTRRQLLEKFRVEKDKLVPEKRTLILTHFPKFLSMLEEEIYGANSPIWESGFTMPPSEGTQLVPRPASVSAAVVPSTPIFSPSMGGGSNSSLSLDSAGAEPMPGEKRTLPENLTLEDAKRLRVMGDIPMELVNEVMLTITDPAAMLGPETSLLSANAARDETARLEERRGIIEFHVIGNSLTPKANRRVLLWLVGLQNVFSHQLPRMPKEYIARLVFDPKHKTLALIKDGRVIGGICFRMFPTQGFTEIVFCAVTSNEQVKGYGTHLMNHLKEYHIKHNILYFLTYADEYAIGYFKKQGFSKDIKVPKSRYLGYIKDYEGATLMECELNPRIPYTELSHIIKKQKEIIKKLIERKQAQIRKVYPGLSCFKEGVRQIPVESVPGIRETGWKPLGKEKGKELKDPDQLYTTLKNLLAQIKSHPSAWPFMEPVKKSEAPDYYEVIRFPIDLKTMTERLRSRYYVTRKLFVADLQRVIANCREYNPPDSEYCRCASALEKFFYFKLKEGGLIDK
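qHTS, 1536-well. 20nM enzyme, pH 7.5 HEPES/EDTA/Tween-20 buffer; 15 min compound preinc., RT. Start: 75uM H3(1-25), 70uM AcCoA, 50uM ThioGlo1. Read Ex340/Em540 at t=0 (autofluorescence flag) and t=20 min.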
VDR inhibitor: Inhibitors of the vitamin D receptor (VDR): qHTS; Vitamin D3 receptor (Homo sapiens), P11473; VDR-SRC2-3 peptide fluorescence polarization, 2 h; Potency, µM, for inactives: max response, negative = inhibition, most hits filed as inhibitors; 0.93% of 400,000 active; AID 504847, 2011; also: potency is read from the fitted curve at half-maximal effect; % is scaled to controls: 0 for no effect and ±100 for the full control effect
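FP read-out; VDR + SRC2-3 coactivator peptide; 23 nl compound by pintool; 2 h RT incubation; reagents held at 4 deg C, protected from light.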
USP1 UbRho: Inhibitors of USP1/UAF1: Hit Validation in Primary Assay; Ub-Rhodamine cleavage, fluorescence kinetic read; Potency, µM (top dose mostly 56.8 µM), for the others: at the highest dose activity change, negative = inhibition, usual class: inhibitors; 50% of 50 active; AID 540327, 2011; shares compounds with VDR inhibitor
VDR confirm: qHTS for Inhibitors of the vitamin D receptor (VDR): Hit Validation in Primary Screen; shares compounds with VDR inhibitor; VDR-coactivator inhibition assay, qHTS confirmation; Potency, µM, most hits filed as inhibitors; 89% of 840 active; also: potency is read from the fitted curve at half-maximal effect
VDR FP fluor: qHTS for Inhibitors of the vitamin D receptor (VDR): Hit Validation using a Fluorescein Assay; VDR-coactivator binding, fluorescein fluorescence polarization; Potency, µM (highest dose often 57.1 µM), for inactives: at the top dose activity change, negative = inhibition, usual class: inhibitors; shares compounds with VDR inhibitor; 48% of 840 active; also: potency is read from the fitted curve at half-maximal effect
VDR bla reporter: qHTS for Inhibitors of the vitamin D receptor (VDR): Hit Validation using a Beta-Lactamase Assay; Potency, µM (highest dose often 46.1 µM), for the others: top-dose activity change, negative = inhibition, usual class: inhibitors; VDR beta-lactamase reporter cells, FRET ratio; cells co-treated with VDR agonist LG190178; shares compounds with VDR inhibitor; 23% of 840 active; AID 602202, 2012; also: potency is read from the fitted curve at half-maximal effect; % is scaled to controls: 0 for no effect and ±100 for the full control effect
VDR cytotox: qHTS for Inhibitors of the vitamin D receptor (VDR): Hit Validation using a Cytotoxicity Assay. Potency, µM (doses to about 48.3 µM), inactives show at the top dose activity change, negative = cytotoxicity, actives largely listed as cytotoxic. shares compounds with VDR inhibitor. cytotoxicity counter-screen, cell viability, qHTS. 18% of 840 active;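 also: potency is read from the fitted curve at half-maximal effect; plate controls were DMSO for no effect and high-concentration cycloheximide for full effect; nearly all actives have a fitted effect of over 75% in size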
* = called active by the depositor; ? = inconclusive; . = no result given; [ ] = remark or other dose. Calls follow the shape of the dose curve; as a rule, active = well fitted curve in the direction sought with a large enough effect; inconclusive = small, poorly fitted or top-dose-only effect, or another doubt; inactive = no such curve, though single readings can be large; an effect the other way counts as inactive or inconclusive.

SMILES	DT40 TDP1 CPT	PLK1 PBD inh	TDP1 inh	TDP1 cell noCPT	KAT2A inh	VDR inhibitor	VDR confirm	VDR FP fluor	VDR bla reporter	VDR cytotox	others
Cc1ccc(C(=O)O)cc1NC(=O)c1nsc2ccccc12	8%	.	-8%	0%	-5%	8%	.	.	.	.
N#C/C(=C1\C(=O)Nc2c(Cl)cc(Cl)cc21)c1nnc2n1CCCCC2	?	?	3%	-13%	-7%	28µM*	6.7*	25µM*	35%	18%
CCCC(=O)NCCc1c2n(c3ccc(OC)cc13)CCCc1ccccc1-2	.	.	15%[56.1 µM]	.	-16%	0%	.	.	.	.	USP1 UbRho=?
Cc1ccc(C(=O)c2c(C)oc3c2C(=O)C(=O)c2ccccc2-3)cc1	2.1µM*	?	10%	2.6µM*	-5%	3.5µM*	1.5*	4µM*	?	5.6µM*
COc1ccc(C(=O)/C=C/Sc2nc3ccccc3o2)cc1	2.6µM*	0.75µM*	4%	2.3µM*	-6%	18µM*	6*	3.2µM*	21µM*	21µM*
Cc1ccc(S(=O)(=O)n2nc(C)cc2N)cc1	9%	-6%	.	-3%	-6%	10%	.	.	.	.
CS(=O)(=O)c1sc(C#N)c2c1C(=O)CC(c1ccccc1)C2 (stereo unspecified)	0.52µM*	5.3µM*	6%	0.52µM*	-4%	14µM*	8.4*	?	15µM*	3.7µM*
O=C(/C=C/c1cc(Br)ccc1O)c1ccco1	6.5µM*	27µM*	.	2.6µM*	-2%	25µM*	27*	?	?	?
Cn1c2cc(S(C)=O)sc2c2cnn(Cc3ccccc3F)c(=O)c21 (stereo unspecified)	.	.	1%	.	.	.	.	.	.	.
Cc1ccc(S(=O)(=O)CCC(=O)c2cccc([N+](=O)[O-])c2)cc1	2.1µM*	3.8µM*	6%	2.6µM*	-30%	16µM*	3.5*	3.2µM*	?	?
Cc1c(C(=O)NCc2ccc(C#N)cc2)sc(=O)n1Cc1ccccn1	-5%	-5%	.	2%	.	.	.	.	.	.
O=C(NC1(O)C(=O)c2ccccc2C1=O)c1ccc(C(F)(F)F)cc1	?	-16%	-2%	?	-8%	1.8µM*	4.7*	?	22%	11%
CC(=O)N1CCN(C(=S)c2ccc(-c3ccc(Cl)cc3)o2)CC1	?	4.7µM*	11%	26µM*	-9%	50µM*	27*	?	26%	5%
COc1ccc(C2/C=C\CN(C(=O)C3CC3)C(Cc3ccccc3)C(=O)N2Cc2ccc(F)cc2)cc1 (stereo unspecified)	.	.	10%	.	.	-18%	.	.	.	.
O=S(=O)(/N=C(\Sc1ccccc1)c1ccccc1)c1ccc(Cl)cc1	13µM*	2.4µM*	9%	11µM*	4%	79µM*	12*	?	27%	?
c1ccc(Nc2nnc(SCc3cccc4ccccc34)s2)cc1	?	-3%	-1%	?	-7%[0.501 µM]	5%	.	.	.	.
COc1ccc(OC)c2c1C(=O)C(Cl)=C(Cl)C2=O	0.23µM*	2.1µM*	.	0.41µM*	13µM*	22µM*	8.4*	?	1.6µM*	5.2µM*
Cc1c(C(=O)N(C)Cc2cccc3ncccc23)cnn1-c1nccc(-c2ccccc2F)n1	-3%	.	.	-28%	.	.	.	.	.	.
CC(=O)c1ccc(NC(=O)C(C)Sc2n[nH]c(-c3cccnc3)n2)cc1 (stereo unspecified)	0%	-5%	3%[0.0935 µM]	-4%	-5%	-27%	.	.	.	.
COC(=O)c1sc2c(c1C)c(=O)n(-c1ccccc1)c(=O)n2CC(=O)Nc1cccc(C)c1	?	.	2%	?	-14%	5%	.	.	.	.
Cc1occc1C(=O)N1CCCC(N2CCN(c3ccccc3F)CC2)C1 (stereo unspecified)	-14%	3%	4%	2%	-26%	-3%	.	.	.	.
COc1cccc(C(=S)N2CCOCC2)c1OS(=O)(=O)c1ccc(Cl)cc1	?	?	4%	?	-5%	-5%	.	.	.	.
Nc1cc(S(=O)(=O)N2CCOCC2)ccc1N1CCCCC1	23µM*	3µM*	4%	?	?	25µM*	6*	?	30%	6%
Nc1ccccc1Sc1nc2ccccc2[nH]1	13µM*	13µM*	8%	15µM*	?	20µM*	21*	14µM*	6%	7%

Assay outcomes deposited in PubChem by National Center for Advancing Translational Sciences (NCATS).
